Drawing on PubChem BioAssay, this text covers composite z-score and z-score for five molecules.

Assay [1] has as its system Plasmodium falciparum Sir2 (PF13_0152, Sir2A). The assay can be described thus: Plasmodium falciparum Sir2A binding compounds – biochemical, small-molecule microarray, 635 nm fluorescence, primary screen (AID 1098).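 Also: score merges spot fluorescence intensity with its signal-to-noise ratio.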 The note with it: fluorescence 635 nm, higher = more signal.
Assay [2] in a line: probe aDKK1 binding to arrayed compounds – biochemical, biotinylated probe, 635/667 nm fluorescence, primary screen (AID 1099).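 Also: score merges 667nm spot fluorescence with signal to noise across triplicate slides.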 The note with it: small-molecule microarray, higher = more signal.
Assay [3] in a line: probe aCHRDL2 binding to arrayed compounds – biochemical, biotinylated probe, 635/667 nm fluorescence, primary screen (AID 1100). The following applies: small-molecule microarray, higher = more signal.
Assay [4] in a line: change in splice reporter luminescence, either direction, cell-based, HEK293, spliceosome inhibition project, primary screen (AID 1101).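 Also: HEK293 cells carrying a splicing-competent luciferase reporter gene; test concentration not given here.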 The following applies: HEK293 splicing luciferase reporter, 24 h, higher = more signal, called active from +8 up or from −8 down. (In general: Reporter assays use an easily measured gene product as a stand-in for the process of interest.)
The target of assay [5] is Fibroblast growth factor 10 (Homo sapiens) (UniProt O15520). The assay can be described thus: compounds binding fibroblast growth factor 10 – biochemical, small-molecule microarray, 635 nm fluorescence, primary screen (AID 1102). The following applies: FGF10 binding, fluorescence 635 nm, higher = more signal.
Chain of Fibroblast growth factor 10 (Homo sapiens) (O15520 whole entry, looked up): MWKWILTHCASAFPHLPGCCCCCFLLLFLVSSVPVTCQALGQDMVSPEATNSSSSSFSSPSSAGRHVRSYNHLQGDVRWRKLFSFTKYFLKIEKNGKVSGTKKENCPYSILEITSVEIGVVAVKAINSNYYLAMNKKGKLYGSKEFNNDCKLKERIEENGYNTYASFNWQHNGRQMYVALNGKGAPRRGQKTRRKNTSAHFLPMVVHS
The test system of assay [6] is glycogen synthase kinase-3 (GSK3A per assay name; protocol says GSK3B). The assay is described as follows: compounds binding glycogen synthase kinase-3 – biochemical, small-molecule microarray, 635 nm fluorescence, GSK3A, primary screen (AID 1103). Also: the record names both GSK3A and GSK3B. The note with it: fluorescence 635 nm, higher = more signal.
Assay [7] deals with Epidermal growth factor receptor (Homo sapiens) (UniProt P00533). The assay is described as follows: compounds binding epidermal growth factor receptor – biochemical, small-molecule microarray, 635 nm fluorescence, primary screen (AID 1104).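 Also: score merges 667 nm emission intensity with spot signal to noise over triplicate slides.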 The following applies: EGFR binding, higher = more signal.
Chain of Epidermal growth factor receptor (Homo sapiens) (P00533 whole entry, looked up): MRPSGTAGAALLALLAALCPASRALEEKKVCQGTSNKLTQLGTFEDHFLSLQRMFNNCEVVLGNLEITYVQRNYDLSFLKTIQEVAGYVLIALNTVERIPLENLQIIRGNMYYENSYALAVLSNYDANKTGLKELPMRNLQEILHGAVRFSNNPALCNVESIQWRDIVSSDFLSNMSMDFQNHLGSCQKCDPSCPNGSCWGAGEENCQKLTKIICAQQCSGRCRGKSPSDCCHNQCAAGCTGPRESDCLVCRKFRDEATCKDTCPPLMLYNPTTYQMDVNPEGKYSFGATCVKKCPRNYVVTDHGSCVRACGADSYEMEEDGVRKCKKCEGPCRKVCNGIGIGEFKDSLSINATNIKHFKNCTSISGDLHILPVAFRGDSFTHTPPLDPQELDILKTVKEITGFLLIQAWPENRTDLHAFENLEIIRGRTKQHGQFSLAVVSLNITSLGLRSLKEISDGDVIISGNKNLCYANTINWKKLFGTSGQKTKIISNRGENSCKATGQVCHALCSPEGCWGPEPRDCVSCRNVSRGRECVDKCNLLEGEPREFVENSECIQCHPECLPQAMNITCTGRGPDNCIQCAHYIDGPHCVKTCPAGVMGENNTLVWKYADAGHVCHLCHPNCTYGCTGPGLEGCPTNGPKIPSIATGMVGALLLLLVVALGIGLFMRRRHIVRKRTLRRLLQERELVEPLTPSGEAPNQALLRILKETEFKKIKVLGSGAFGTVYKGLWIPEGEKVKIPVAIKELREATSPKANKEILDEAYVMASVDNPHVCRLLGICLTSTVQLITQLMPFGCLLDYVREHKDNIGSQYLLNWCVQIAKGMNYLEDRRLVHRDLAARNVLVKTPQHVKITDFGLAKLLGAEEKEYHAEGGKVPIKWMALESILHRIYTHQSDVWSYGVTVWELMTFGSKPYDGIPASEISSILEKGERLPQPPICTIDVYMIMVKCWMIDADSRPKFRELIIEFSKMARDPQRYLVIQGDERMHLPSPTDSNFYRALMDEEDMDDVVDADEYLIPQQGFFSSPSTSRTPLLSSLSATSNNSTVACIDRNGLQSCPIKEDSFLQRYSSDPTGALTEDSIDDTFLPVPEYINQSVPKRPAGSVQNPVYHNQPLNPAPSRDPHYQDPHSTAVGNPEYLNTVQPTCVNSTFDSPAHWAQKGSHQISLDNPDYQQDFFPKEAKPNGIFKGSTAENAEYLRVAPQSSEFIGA
In assay [8] the target is Follistatin-related protein 3 (Homo sapiens) (UniProt O95633). The assay can be described thus: compounds binding follistatin-related protein 3 – biochemical, small-molecule microarray, 635 nm fluorescence, primary screen (AID 1105).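 Also: score merges emission near 667 nm and signal to noise per printed spot across three slides.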 The note with it: FSTL3 binding, higher = more signal.
Chain of Follistatin-related protein 3 (Homo sapiens) (O95633 whole entry, looked up): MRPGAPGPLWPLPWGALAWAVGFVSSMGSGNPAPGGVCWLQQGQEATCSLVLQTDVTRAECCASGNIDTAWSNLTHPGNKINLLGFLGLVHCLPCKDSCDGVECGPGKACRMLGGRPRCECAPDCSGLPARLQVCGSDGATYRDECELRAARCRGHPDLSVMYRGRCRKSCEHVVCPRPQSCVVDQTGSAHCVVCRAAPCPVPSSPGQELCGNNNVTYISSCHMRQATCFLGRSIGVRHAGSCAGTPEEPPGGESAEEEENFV
For assay [9], the target named is Dickkopf-related protein 1 (Homo sapiens) (UniProt O94907). The assay is described as follows: small molecules binding DKK1 protein – biochemical, small-molecule microarray, 635 nm fluorescence scan, primary screen (AID 1106).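 Also: score merges emission near 667 nm with signal to noise over three replicate slides.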 The following applies: higher = more signal.
Chain of Dickkopf-related protein 1 (Homo sapiens) (O94907 whole entry, looked up): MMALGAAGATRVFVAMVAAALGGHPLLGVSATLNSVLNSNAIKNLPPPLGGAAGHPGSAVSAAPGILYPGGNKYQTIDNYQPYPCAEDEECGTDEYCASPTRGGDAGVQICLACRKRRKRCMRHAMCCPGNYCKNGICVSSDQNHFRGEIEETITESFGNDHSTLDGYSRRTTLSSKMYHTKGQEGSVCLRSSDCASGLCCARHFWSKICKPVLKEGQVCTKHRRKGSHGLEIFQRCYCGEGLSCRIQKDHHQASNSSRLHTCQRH
In assay [10] the test system is Inhibin beta A chain (activin A). The assay can be described thus: small molecules binding activin A – biochemical, small-molecule microarray, 635 nm fluorescence scan, primary screen (AID 1107).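 Also: mouse activin A protein probed at 4.33 µg/mL on printed slides; score merges bound-protein fluorescence near 667 nm with spot signal-to-noise.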 The note with it: INHBA, higher = more signal.
In assay [11] the test system is Human papillomavirus type 1a protein E7 (residues 44-93). The assay can be described thus: small molecules binding HPV E7 44-93 – biochemical, small-molecule microarray, residues 44-93, 635 nm fluorescence, primary screen (AID 1108).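 Also: E7 fragment applied at 1 µg/mL in TBST for 1 h at 4 C; score combines spot fluorescence with its signal to noise ratio.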 The following applies: fluorescence 635 nm, higher = more signal.
Assay [12] in a line: hepatitis C replication reporter changes, two-sided – Huh7 cells, luciferase reporter, HCV replication inhibitor project, primary screen (AID 1109).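 Also: huh7 hepatoma cells harbouring a luciferase neomycin HCV replicon reporter; luciferase luminescence as measure of HCV replicon replication; test concentration not given here.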 The note with it: Huh7 HCV replicon luciferase reporter, 48 h; higher = more signal.
Assay [13] deals with Left-right determination factor 2 (Homo sapiens) (UniProt O00292). The assay is described as follows: small molecules binding LEFTY2 protein – biochemical, small-molecule microarray, 635 nm fluorescence scan, primary screen (AID 1110). The following applies: higher = more signal.
Chain of Left-right determination factor 2 (Homo sapiens) (O00292 whole entry, looked up): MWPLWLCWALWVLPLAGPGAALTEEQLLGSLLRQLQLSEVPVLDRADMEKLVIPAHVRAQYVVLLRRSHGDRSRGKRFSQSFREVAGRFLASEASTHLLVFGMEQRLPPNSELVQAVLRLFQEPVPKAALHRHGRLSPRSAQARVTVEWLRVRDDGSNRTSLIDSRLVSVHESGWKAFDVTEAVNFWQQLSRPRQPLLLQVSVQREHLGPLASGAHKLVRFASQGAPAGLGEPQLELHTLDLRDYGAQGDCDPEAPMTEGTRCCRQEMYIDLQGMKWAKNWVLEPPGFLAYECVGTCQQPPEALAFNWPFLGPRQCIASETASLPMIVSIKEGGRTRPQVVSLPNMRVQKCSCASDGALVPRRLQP
In assay [14] the target is Calmodulin-1 (Homo sapiens) (UniProt P0DP23). The assay can be described thus: small molecules binding calmodulin-1 with EGTA – biochemical, small-molecule microarray, Cy5-labelled CALM1, profiling panel (AID 1111).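 Also: labelled calmodulin applied in Tris saline Tween buffer holding calcium plus EGTA and DTT.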 The following applies: Cy5-CALM1 binding fluorescence, higher = more signal.
The target is the same in assay [15]. The assay can be described thus: small molecules binding Ca-loaded calmodulin-1 – biochemical, small-molecule microarray, Cy5-labelled CALM1, plus calcium, artefact control for SMM control-protein annotation, profiling panel (AID 1112).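 Also: score merges spot fluorescence with signal to noise from triplicate slides.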 The following applies: Cy5-CALM1 binding fluorescence, higher = more signal.
Assay [16] is described as follows: probe aWnt5a binding to arrayed compounds – biochemical, biotinylated probe, 635/667 nm fluorescence, primary screen (AID 1113).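 Also: score merges 667 nm fluorescence intensity with signal-to-noise per printed feature.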 The following applies: small-molecule microarray, higher = more signal.
A short description of assay [17]: probe aShh binding to arrayed compounds – biochemical, biotinylated probe, 635/667 nm fluorescence, primary screen (AID 1114).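 Also: probe is biotin-labelled aShh protein from a stem cell growth factor screen; measures binding of labelled protein to compounds printed on the slide; score merges feature fluorescence at 667 nm with signal-to-noise.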 The note with it: small-molecule microarray, higher = more signal.
Assay [18] in a line: probe aNog binding to arrayed compounds – biochemical, biotinylated probe, 635/667 nm fluorescence, primary screen (AID 1115).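 Also: probe is biotinylated aNog protein used at 0.15 µg/mL for 1 h at 4 C; z-score combines 667 nm fluorescence of each spot with its signal to noise.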 The following applies: small-molecule microarray, higher = more signal.
For assay [19], the target named is Torsin-1A-interacting protein 1 (Homo sapiens) (UniProt Q5JTV8). The assay is described as follows: compound microarray binding of lysate hLAP1 – cell lysate, small-molecule microarray, COS7 lysate, 635/667 nm fluorescence, primary screen (AID 1116). The following applies: 635 nm fluorescence, higher = more signal.
Chain of Torsin-1A-interacting protein 1 (Homo sapiens) (Q5JTV8 whole entry, looked up): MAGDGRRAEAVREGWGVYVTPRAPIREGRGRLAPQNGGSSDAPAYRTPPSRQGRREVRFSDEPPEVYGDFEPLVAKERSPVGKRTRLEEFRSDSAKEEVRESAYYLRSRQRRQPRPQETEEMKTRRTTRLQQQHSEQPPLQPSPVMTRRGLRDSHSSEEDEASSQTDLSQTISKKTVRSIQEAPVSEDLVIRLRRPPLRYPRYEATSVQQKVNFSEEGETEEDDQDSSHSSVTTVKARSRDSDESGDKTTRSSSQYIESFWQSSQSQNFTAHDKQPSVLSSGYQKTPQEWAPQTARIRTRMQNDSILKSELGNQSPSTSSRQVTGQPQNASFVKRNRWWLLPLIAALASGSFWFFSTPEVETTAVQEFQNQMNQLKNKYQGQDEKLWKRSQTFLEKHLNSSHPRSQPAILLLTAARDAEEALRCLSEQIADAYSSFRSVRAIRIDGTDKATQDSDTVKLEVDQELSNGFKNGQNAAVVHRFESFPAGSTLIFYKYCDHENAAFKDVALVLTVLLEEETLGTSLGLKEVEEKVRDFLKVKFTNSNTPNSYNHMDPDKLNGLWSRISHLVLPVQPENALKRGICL
Assay [20] concerns the target Alpha-bungarotoxin (Bungarus multicinctus) (UniProt P60615). The assay is described as follows: compounds binding labelled alpha-BTX control protein – biochemical, small-molecule microarray, Alexa647 label, 635/667 nm fluorescence, artefact control for SMM control protein annotation, profiling panel (AID 1117). The following applies: alpha-BTX-A647 binding fluorescence, higher = more signal.

Several values for one entry are separate records, joined by “and”; a condition that tells them apart may be missing. Identical values can stand only once. Activity calls are given as the source filed them.

Chain of Alpha-bungarotoxin (Bungarus multicinctus) (P60615 whole entry, looked up): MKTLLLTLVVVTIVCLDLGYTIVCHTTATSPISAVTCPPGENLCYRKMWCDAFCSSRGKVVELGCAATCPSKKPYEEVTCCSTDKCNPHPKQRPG

Consider `COC(=O)C1=C(C)N(Cc2ccccc2)C2=C(C(=O)c3ccccc3)[C@H](c3ccccc3)[C@@](O)(C(=O)OC)C(=O)N2[C@@H]1c1ccccc1`, for which the composite z-score in [1] was 0.419 and 0.36; in assay [2] it was -0.0581 and -0.208; in [3], -0.178 and -0.433; in assay [5], 0.654 and 0.495; in assay [6], 0.739 and 0.519; in assay [7], 0.392 and 0.353. For the same molecule, the composite z-score was 0.626 and 0.53 in [8]; 0.638 and 0.349 in assay [9]; -0.0471 and -0.0052 in [10]; 1.15 and 0.774 in assay [11]; 0.32 and 0.577 in [13]; 0.046 and -0.136 in assay [14]. For the same molecule, the composite z-score in assay [15] is -0.373 and -0.51; in assay [16], -0.176 and -0.1; in [17], -0.137 and -0.0626; in assay [18] it was -0.31 and 0.0197; in [19], 0.202 and 0.17; in assay [20] it was -0.115 and -0.0752. For the same molecule, the z-score in assay [4] is -1.7 (inactive) and 0.839 (inactive); in assay [12], -2.05 and 0.964.

As for `C[C@@H]1CC[C@H]2C(=O)NC[C@@H](O)CN2[C@H]1c1ccc(Br)cc1`, the composite z-score is 0.102 and 0.107 in [1]; -0.214 and -0.138 in assay [2]; -0.0441 and -0.0598 in assay [3]; -0.0319 and -0.141 in [5]; -0.645 and -0.288 in [6]; -0.251 and -0.159 in [7]. The composite z-score in assay [8] was -0.348 and -0.394; in assay [9] it was -0.219 and -0.179; in assay [10] it was 0.747 and 0.211; in [11], 0.111 and -0.325; in assay [13] it was -0.0095 and 0.204; in assay [14], -0.234 and -0.448. Further, the composite z-score is -0.342 and -0.438 in assay [15]; -0.0758 and -0.0405 in assay [16]; -0.138 and 0.235 in assay [17]; 0.0014 and -0.194 in assay [18]; 0.36 and 0.348 in [19]; 0.141 and -0.195 in assay [20]. Further, the z-score in assay [4] was 0.338 (inactive) and 0.0732 (inactive); in [12] it was -0.376 and -0.362.

As to `C=CCN(CCCC)C(=O)C1N(c2ccc(CCO)cc2)C(=O)C2C(C(=O)O)C3C=CC21O3` (stereo not given), the composite z-score was -1.39 and 1.08 in assay [1]; -0.112 and -0.229 in assay [2]; 0.354 and 1.07 in [3]; -1.48 and -1.93 in assay [5]; -1.54 and -1.22 in [6]; -1.51 and -2.06 in assay [7]. Moreover, the composite z-score in [8] is -1.76 and -2.15; in assay [9], -2.31 and -3.32; in [10] it was -1.59 and -3.61; in [11] it was -2.07 and -0.32; in [13] it was -2.86 and -4.53; in assay [14], -0.828 and -1.3. The composite z-score in assay [15] is 0.33 and 0.554; in [16], -0.221 and -0.296; in [17] it was 0.0796 and 0.292; in assay [18], -0.265 and -0.565; in [19], -0.994 and -1; in assay [20] it was -0.577 and -1.86. The z-score in assay [4] is -0.378 (inactive) and 0.182 (inactive); in [12] it was -0.213 and 1.02.

For `CC(=O)OC[C@H]1O[C@H](C#CC(C)(C)C)C=C[C@@H]1OC(C)=O`, the composite z-score in assay [1] is 0.731; in [2], 0.202; in assay [3], -0.508; in [5], 0.871; in [6], 0.225; in assay [7], 0.274. Also, the composite z-score in assay [8] was 1.31; in [9], 0.535; in assay [10] it was -0.209; in assay [11] it was 1.31; in assay [13], 0.934; in assay [14], 0.957. The composite z-score in assay [15] was 0.189; in assay [16] it was -0.191; in [17], 0.0596; in [18], -0.433; in [19], 0.852; in assay [20] it was 1.09. In addition, the figures for the z-score in assay [4] and in assay [12] were 1.16 (inactive) and -1.94, respectively.

For the molecule `Cc1cc2c(nc1C)CCCN2CC(O)CN1CCCc2nc(-c3ccc(Br)cc3)ccc21` (stereo not given), the composite z-score in [1] was 1.16 and 0.822; in assay [2], 0.116 and 1.46; in [3] it was 0.334 and 0.608; in assay [5], 1.21 and 1.31; in [6], 1.29 and 1.14; in assay [7], 0.852 and 1.05. Besides, the composite z-score was 1.43 and 1.25 in assay [8]; 1.06 and 1.08 in assay [9]; 1.33 and 1.31 in [10]; 1.32 and 1.19 in assay [11]; 0.917 and 0.75 in [13]; 0.645 and 1.01 in assay [14]. Besides, the composite z-score in [15] is -0.0329 and 0.151; in assay [16], 0.361 and 0.499; in assay [17], 0.641 and 1.58; in [18], 0.676 and 1.1; in assay [19] it was 0.126 and 1.1; in assay [20] it was 1.92 and 2.78. Further, the z-score is -0.605 (inactive) and -0.58 (inactive) in assay [4]; -1.3 and -2.09 in assay [12].
